Molecules are shown by their SMILES. The panel holds about 83,000 compounds, 20% with a hit somewhere; the sample as a whole holds those more often.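 Testing used 96-well plates and a 48-hour single-concentration exposure. Example: -40 means 40% of the starting cells died.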 Active and inactive are the calls of the source. The calls were made as follows: active = growth percent below 10; inactive = the rest.

The test system of this assay is COLO 205 colon. Put plainly: NCI-60 one-dose screen, 48 h (100 = growth as untreated, 0 = no growth, -100 = all killed). The conditions noted are these: 10 µM unless noted.
In the case of `O=C(NCCNc1nccc(-c2c(-c3cccc(F)c3)nc3sccn23)n1)c1ccc(Cl)cc1`, the growth was 29.8% (inactive).
Next, `C=C1C(=O)O[C@H]2[C@H]1CC/C(COC(=O)NCCc1c[nH]c3ccc(OC)cc13)=C\CC[C@@]1(C)O[C@@H]21`: -47.2% (active); `COc1cc(CC(=O)c2ccc(O)c(OC)c2)ccc1O`: 107% (inactive).
Take `CCN(CC)c1ccc(/C=N/NC(=O)CSc2nc3ccccc3c(=O)n2CCc2ccc(S(N)(=O)=O)cc2)c(O)c1`: the growth was 1.47% (active).
Consider `Cc1ccc(-n2c3c(c(-c4ccccc4)c2-c2ccccc2)C2=NCCN2C=N3)cc1`, for which the growth was 101% (inactive).
Consider `CN1CCN(C(=O)[C@]23CCC(C)(C)C[C@H]2C2=CC[C@@H]4[C@@]5(C)C/C(=C/c6ccncc6)C(=O)C(C)(C)[C@@H]5CC[C@@]4(C)[C@]2(C)CC3)CC1`, for which the growth was 41.9% (inactive).
Next, `C=C(C)[C@@H]1CC[C@]2(C(=O)N3CCN(C)CC3)CC[C@]3(C)[C@H](CC[C@@H]4[C@@]5(C)C/C(=C/c6cccnc6)C(=O)C(C)(C)[C@@H]5CC[C@]43C)[C@@H]12`: 65% (inactive); `N/C(=N\C(N)=N\c1nc2ccccc2s1)c1cccc(Cl)c1`: 101% (inactive).
For `CCOC(=O)Nc1ccc(-c2ccc3c(c2)NC(=O)/C3=C\c2ccc[nH]2)cc1`, the growth was 125% (inactive).
With `CCNC(=O)Oc1ccc(/C(=C(\C)c2ccccc2)c2ccc(OCCN(CC)CC)cc2)cc1`, the growth was 52.2% (inactive).
Under `CCOC(=O)/C(C#N)=C1/NNC(=Nc2cccnc2)S1` stands 103% (inactive); under `COc1cccc(-c2nc3occn3c2-c2ccnc(NCCCNS(=O)(=O)c3ccc(C(F)(F)F)cc3)n2)c1`, 70% (inactive).
On to `CC(=O)Nc1ccc(-n2cnc3cc(-c4ccc(OCCN5CCCCC5)cc4)ccc32)cc1`, for which the growth is 107% (inactive).
For `Cn1ccnc1C(=O)/C=C/c1ccc(CC(=O)Nc2ccc(Cl)cc2)cc1`, the growth was 7.39% (active).
Next, `C=CCN1C(=O)/C(=C/C(=O)OC)S/C1=N\NC(=O)c1cc2ccc1/C=C\c1ccc(cc1)/C=C\2`: 110% (inactive); `COc1ccc(/C=C(\C#N)n2nc3cccc(F)c3n2)cc1`: 115% (inactive); `N/C(=N\C(N)=N\c1nc2ccccc2s1)c1cnccn1`: 16.2% (inactive).
Take `Cc1c(C(=O)NCCC(=O)NO)sc2ncnc(Nc3ccc(NC(=O)Nc4cccc(C(F)(F)F)c4)cc3)c12`: the growth is 113% (inactive).
Consider `O=C(Nc1ccc(-c2ccc3c(c2)NC(=O)/C3=C\c2ccc[nH]2)cc1)NC1CC1`, for which the growth was 115% (inactive).
With `S=c1cc(S)c2cc(Br)ccc2[nH]1`, the growth is 98.8% (inactive).
Consider `CCCCOc1ccc(/C=N/Nc2cc(C)nc3ccc(Br)cc23)cc1`, for which the growth was -58.5% (active).
Under `N/C(=N\C(N)=N\c1nc2ccccc2s1)c1ccnc(Br)c1` stands 21.4% (inactive); under `COc1cc(NC(C)CCCNC(=O)CCC(=O)NCCCNCCCCCCCCNCCCNC(=O)CCC(=O)NCCCC(C)Nc2cc(OC)cc3cccnc23)c2ncccc2c1` (stereo unspecified), 14.7% (inactive); under `COc1cc2nc(-c3ccc(C(F)(F)F)cc3)cc(OCCCN3CCOCC3)c2cc1OC`, 20% (inactive).
Turning to `O=C(Cn1c[n+](CC(=O)c2ccc(-c3ccccc3)cc2)c2ccccc21)Nc1cccc2cccnc12`, the growth is -61.8% (active).
For the molecule `CC(Oc1ccc(C(=O)O)cc1C(F)(F)F)c1ccc(Oc2ccccc2)cn1` (stereo unspecified), the growth is 130% (inactive).
Under `O=C(Nc1ccc(F)cc1)Nc1ccc(NC(=O)c2cc(Cl)nc3ccccc23)cc1` stands 53.5% (inactive); under `O=C(CCN1CCCC1)Nc1ccc2c(Nc3ccc(F)cc3)c3ccccc3nc2c1`, -33.2% (active); under `CC(Sc1nc2ccccc2c(=O)n1CCc1ccc(S(N)(=O)=O)cc1)C(=O)Nc1ccc(Cl)cc1` (stereo unspecified), 106% (inactive).
Under `O=C(N/N=C/c1cc2ccccc2n2nnnc12)Nc1ccccc1` stands 108% (inactive); under `CC1(C)CC(=O)C2=C(C1)N(c1ccc(F)cc1F)C(N)=C(C#N)C2c1cc(Br)ccc1F` (stereo unspecified), 118% (inactive).

The values are drawn from PubChem BioAssay (NCI).
